Compound activity (PubChem)
Pf growth 96h = P. falciparum growth inhibition at 96 hours | P. falciparum luciferase reporter growth, 96 h | Potency, µM (series often up to 28.7 µM), most hits filed as inhibitors | 320,000 tested, 6.9% active
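Readout is luminescence from an integrated firefly luciferase in P. falciparum. Red cells, 2% hematocrit and 0.05% parasitemia final, were cultured with compound through two parasite generations (96 hours) at 37 C, 5% CO2.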
HCMV inh = human cytomegalovirus inhibition; 410,000 tested, 4.5% active; HFF cells, HCMV-luciferase reporter, 72 h; hits give low values; activity change, negative = inhibition, % at 57.5 µM; in the data active = activity change below about -60%; inconclusive = no clear call, values can overlap the other calls; inactive = above about -39%
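Two compound doses tested in HFFs infected with HCMV-luciferase, MOI 1 PFU/cell, 72 h at 37C. Lysate luminescence read with OneGlo; data normalized against buffer-only and 10uM Salinomycin inhibitor controls.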
Sm TGR block = inhibitors of Schistosoma mansoni thioredoxin glutathione reductase; purified TGR, DTNB reduction, TNB absorbance 405 nm; 360,000 tested, 3% active; Potency, µM (highest dose often 114 µM), actives largely listed as inhibitors; Q962Y6; note: nearly all actives have a fitted effect of over 60% in size
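First, TGR (20 nM dispensed) and NADPH were mixed with compound. Second, a 15 min room-temperature incubation followed. Third, further NADPH and then DTNB were added to start the reaction. Finally, TNB absorbance was monitored kinetically.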
Pf growth 48h = inhibits P. falciparum growth in the first generation, 48 h | 310,000 tested, 5.9% active | AID 504832 | P. falciparum luciferase growth in erythrocytes, 48 h | Potency, µM (top dose mostly 28.7 µM), usual class: inhibitors
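Read-out is firefly luciferase luminescence from an integrated reporter in P. falciparum, so falling signal marks reduced parasite growth. Infected erythrocytes were at 2% hematocrit and 0.1% parasitemia (final) in Albumax-supplemented RPMI 1640.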
SARS PLP yeast = SARS-CoV PLP inhibition in yeast | S. cerevisiae expressing SARS-CoV PLpro, growth rescue | Potency, µM (top dose mostly 32.9 µM), hits mostly activators | 330,000 tested, 0.19% active; calls by dose curve; note: nearly all actives have a fitted effect of over 55% in size
HCV inh = inhibitors of hepatitis C virus infection. Potency, µM (titrated, usually from 41.8 µM), usual class: inhibitors. Huh7.5.1 HCVcc-Cre infection, luciferase reporter, 44 h. 340,000 tested, 3.4% active
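Antiviral activity was scored by luciferase reporter output from cells infected with HCVcc-Cre (~0.5 moi) in presence of compound, 44 h infection period, cells seeded 1,000/well 4 h prior.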
Of the large screens only hits and unclear results are named; the others gave an inactive call. The list is not random: actives were taken first. Their share in the collection is about 15%. Unless noted, calls come from the whole dose curve; as a rule, active = well fitted curve in the direction sought with a large enough effect; inconclusive = small, poorly fitted or top-dose-only effect, or another doubt; inactive = no such curve, though single readings can be large; an effect the other way counts as inactive or inconclusive.

CCOC(=O)N1CCN(S(=O)(=O)c2c(C(=O)N3CCCCC3)c(C)n(C)c2C)CC1	none
COc1ccc(OC)c(NC(=O)c2cc(-c3ccc(C)cc3O)n[nH]2)c1	Pf growth 48h 10µM (no result: Pf growth 96h)
C=CC[n+]1c(-c2ccc(C)cc2)csc1Nc1ccc(NC(C)=O)cc1	HCMV inh -88, Pf growth 48h inconclusive
Cc1ccc(/C(O)=C2/C(=O)C(=O)N(CCN3CCOCC3)C2c2cccnc2)cc1 (stereo unspecified)	Pf growth 96h inconclusive
COc1ccc(C(=O)/C(C#N)=N/Nc2cccc([N+](=O)[O-])c2)cc1	HCMV inh -98.3, HCV inh 11.2µM (no result: Sm TGR block)
CCC(C)c1ccc(S(=O)(=O)N2CCN(C(=O)CN3C(=O)NC(C)(C4CC4)C3=O)CC2)cc1 (stereo unspecified)	none (no result: Pf growth 96h, Sm TGR block, Pf growth 48h, SARS PLP yeast, HCV inh)
O=C(CCl)N(C1CCCC1)C1CCS(=O)(=O)C1 (stereo unspecified)	Pf growth 96h inconclusive, HCMV inh -83, Sm TGR block 16µM, Pf growth 48h inconclusive, HCV inh inconclusive
Cc1[nH]c2ccccc2c1C(=O)CN1C(=O)C(=O)N(C2CCCC2)C1=O	none
CCOc1ccc(CN2CCN(c3ncnc4scc(-c5ccccc5)c34)CC2)cc1	HCV inh inconclusive
CN1/C(=C\C(=O)c2cccnc2)C(C)(C)c2ccccc21	Pf growth 96h inconclusive
Cc1cc(C(F)F)n2nc(C(=O)Nc3sc4c(c3C(N)=O)CCC4)nc2n1	Pf growth 96h 4.1µM, Pf growth 48h inconclusive, SARS PLP yeast inconclusive, HCV inh inconclusive
Cc1ccc(C(O)Cn2cc([N+](=O)[O-])nc2C)cc1 (stereo unspecified)	Pf growth 48h 2.62µM
CC(=O)c1c(C)[nH]c(C(=O)NC2CCSc3ccccc32)c1C (stereo unspecified)	HCMV inh inconclusive, HCV inh inconclusive
CC1Cc2cc(/C(O)=C3/C(=O)C(=O)N(CCCn4ccnc4)C3c3ccco3)ccc2O1 (stereo unspecified)	Pf growth 96h 0.21µM
O=C(Nc1ccc(F)c(Cl)c1)c1ccc2sc([C@@H]3O[C@H](CO)[C@H](O)[C@H](O)[C@H]3O)nc2c1	none (no result: Pf growth 96h, Sm TGR block, Pf growth 48h, SARS PLP yeast, HCV inh)
CC(=O)c1ccc(NC(=S)NCc2ccc(Cl)cc2Cl)cc1	Pf growth 96h inconclusive, HCMV inh inconclusive, HCV inh inconclusive
N#CCCN(Cc1cccnc1)C(=S)NC(=O)C1CC1	Pf growth 48h inconclusive (no result: HCMV inh, HCV inh)
Cc1ccc(NC(=S)NNc2ncc(C(F)(F)F)cc2Cl)c(C)c1	Pf growth 96h inconclusive, HCV inh inconclusive (no result: Pf growth 48h)
Cn1ncc(Cl)c(Oc2ccc(Cl)cc2)c1=O	none
COc1cccc(C(=O)OCC(=O)N2CCC(Cc3ccccc3)CC2)c1OC	none (no result: Pf growth 96h, Sm TGR block, Pf growth 48h)
O=C(NCc1ccccc1)C(C1CC1)n1c(CSCCOc2ccccc2)nc2ccccc21 (stereo unspecified)	none (no result: Pf growth 96h, Sm TGR block, Pf growth 48h, SARS PLP yeast, HCV inh)
Cc1cc(C)nc(NN=C(c2ccccc2)c2ccccc2)n1	Pf growth 96h 13.1µM, HCMV inh inconclusive, Pf growth 48h inconclusive, HCV inh inconclusive
O=C1N[C@@H](Cc2ccccc2)C(=O)N2[C@H]1C[C@]1([C@]34C[C@H]5C(=O)N[C@@H](Cc6ccccc6)C(=O)N5[C@H]3N(S(=O)(=O)c3ccccc3)c3ccccc34)c3ccccc3N(S(=O)(=O)c3ccccc3)[C@H]21	Pf growth 96h 0.74µM, HCMV inh inconclusive, Pf growth 48h 1.5µM, HCV inh inconclusive
CCOCCCNC(=O)CCN1C(=O)c2ccccc2Sc2ncccc21	Pf growth 96h inconclusive (no result: Pf growth 48h)
COCCN1CCN(C(=O)C2CCC(=O)N(Cc3ccccc3F)C2)CC1 (stereo unspecified)	Pf growth 96h inconclusive
CCCN(CC(=O)Nc1ccc(F)c(F)c1F)CC(=O)Nc1c(C)n(C)n(-c2ccccc2)c1=O	HCMV inh -69
COCc1nc(-c2cc(Br)ccc2OC)no1	HCV inh 13µM (no result: Pf growth 96h, SARS PLP yeast)
Cc1ccc(C(=O)OCC(=O)N2CCC(Cc3ccccc3)CC2)cc1N	none
COc1ccc(C)cc1S(=O)(=O)N1CCN(C(=O)c2ncoc2-c2ccc(C)cc2)CC1	HCMV inh -70
CC(=O)c1ccc(NC(=O)CSc2nc(C3CCCC3)nc3c2c(=O)n(C)c(=O)n3C)cc1	none (no result: Pf growth 96h, Pf growth 48h, SARS PLP yeast, HCV inh)
C(=C\c1ccccc1)/CSc1nnc(-c2ccccn2)n1Cc1ccco1	Sm TGR block 35µM, Pf growth 48h inconclusive, HCV inh 10µM (no result: Pf growth 96h)
O=C(C[C@@H]1C=C[C@H](NC(=O)Cc2ccccn2)[C@@H](CO)O1)NCCc1ccccc1	none (no result: Pf growth 96h, Sm TGR block, Pf growth 48h, SARS PLP yeast, HCV inh)
CCOC(=O)CSC1=NC(=O)/C(=C/c2ccc(Br)cc2)S1	Sm TGR block 3.2µM
CC1(C)Cc2nc(NC3CCCCC3)c(C#N)cc2CO1	Pf growth 48h 9.3µM (no result: Sm TGR block)
CCN1CCN(Cc2ccc(NC(=O)c3cccc(-c4ccc5nc(NC(=O)C6CC6)sc5n4)c3)cc2C(F)(F)F)CC1	HCMV inh -98.9 (no result: Pf growth 96h, Sm TGR block, Pf growth 48h, SARS PLP yeast, HCV inh)
CCN(Cc1nc2ccccc2c(=O)[nH]1)C(=O)c1ccc(C)c(NC(=O)c2ccco2)c1	Pf growth 96h 13.1µM
Cc1cccc2sc(NS(C)(=O)=O)nc12	none (no result: Sm TGR block)
O=C(CN(Cc1ccco1)C(=O)c1ccc([N+](=O)[O-])cc1)Nc1ccccc1C(F)(F)F	Sm TGR block 20µM, Pf growth 48h inconclusive
O=C1CC(N2CCc3ccccc32)C(=O)N1c1ccccc1 (stereo unspecified)	none
CCCCCCn1c(-c2cccs2)n[nH]c1=S	HCMV inh -80.3
Cc1ccc(NC(=O)CN2C(=O)N/C(=C\c3ccco3)C2=O)cc1	none (no result: Pf growth 96h, Sm TGR block, Pf growth 48h, HCV inh)
COc1ccc(CNC(=O)c2cnc(N3CCOCC3)c3ccccc23)cc1	HCMV inh -109 (no result: Pf growth 96h, Pf growth 48h, SARS PLP yeast, HCV inh)
O=[N+]([O-])O[C@H]1CO[C@H]2[C@@H]1OC[C@H]2O	none (no result: HCMV inh, Sm TGR block, SARS PLP yeast, HCV inh)
O=[N+]([O-])c1cccc(N/N=C/c2cc([N+](=O)[O-])ccc2O)c1	none
N#Cc1nc(-c2ccccc2)oc1N1CCN(C(=O)c2ccco2)CC1	Pf growth 96h inconclusive
CCn1cc([N+](=O)[O-])nc1C	none
Cc1ccc(NC(=O)Cn2c(=O)n(CCc3ccccc3)c(=O)c3c4c(sc32)CCCC4)cc1C	none (no result: Pf growth 96h, Pf growth 48h, SARS PLP yeast, HCV inh)
N#C/C(=N\Nc1ccc(Cl)cc1)C(=O)c1ccsc1	HCMV inh -63.9, HCV inh inconclusive
CC(C)OCc1cc(CN2CCN(c3cccc(C(F)(F)F)c3)CC2)c(O)c2ncccc12	HCMV inh -98 (no result: Pf growth 96h, Pf growth 48h, SARS PLP yeast, HCV inh)
